Values joined by “and” are separate entries in the source; they are usually repeats but may differ in a detail not shown here. Equal values may be shown once. Records with an inconclusive call do not appear. Active and inactive are the calls of the source.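 The calls were made as follows, unless noted: active = normalized viability below 100% at a tested concentration; inactive = the rest.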
What was measured:
[1] = viability loss in pontine glioma line – cell-based, SU-DIPG-XIII, MIPE4.0, CellTiter-Glo, qHTS, dose response (AID 1347061; cut-off not given, nearly all actives have AC50 up to about 37 µM;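 also: cells exposed to compound for 48 hours before readout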); settings: CellTiter-Glo ATP luminescence
[2] = growth inhibition of DIPG cells – cell-based, MIPE4.0 library, CellTiter-Glo luminescence, qHTS (AID 1347066; cut-off not given, nearly all actives have AC50 up to about 30 µM;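 also: cells exposed to compound for 48 hours before readout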); settings: SU-DIPG-VI viability, CellTiter-Glo ATP luminescence
[3] = growth inhibition of DIPG cells – cell-based, MIPE5.0 library, qHTS (AID 1347068; cut-off not given, nearly all actives have IC50 up to about 30 µM); settings: SU-DIPG-XXV viability
[4] = viability loss with induced miR-34 in A549 – imaging, A549 dox-inducible miR-34, nuclei and caspase counts, primary screen (AID 1347080;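 active = compounds whose cell count with miR-34 switched on is under 0.7 times the count with it off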); settings: A549 miR-34 inducible, Hoechst nuclei count, 48 h
[5] = compounds altering HSF1 focus formation in cells – imaging, Selleck Cancer Library (AID 1347162; in the data active = plate-normalised HSF1 focus index below about 0.46); settings: human cells, HSF1 nuclear foci imaging, at 10 µM; SSMD: measured here: HSF1 foci SSMD mean; cell count: measured here: cell number; plate-normalised HSF1 focus index: stronger effect = lower value
[6] = MELAS cybrid and Rieske KO viability enhancers – cell-based, MELAS cybrids, Rieske KO mouse fibroblasts, CellTiter-Glo, primary screen (AID 1508586;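 active = mean z-score across replicates of 1.96 or higher in either the MELAS or the Rieske mutant cell line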;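 also: z relative to plate mean and SD of compound and empty wells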); settings: low glucose
[7] = drug combination growth inhibition, ovarian cancer – cell-based, oncology-focused library, rucaparib conditional, profiling panel (AID 1508598); settings: patient-derived ovarian cancer cells, CellTiter-Glo viability, 144 h, stronger effect = lower value
[8] = growth inhibition, single agent or in combination, cell-based, chromothripsis tumors, cisplatin or BGB combos (AID 1671449; in the data active = inhibition above about 80%;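 also: cells exposed for 96 hours; 0% = vehicle DMSO and 100% = killing by high DMSO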); settings: LFS_MB_P medulloblastoma cells
[9] = growth inhibition, single agent and combos, cell-based, chromothripsis tumors, cisplatin or BGB combos (AID 1671450; in the data active = inhibition above about 80%;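 also: cells exposed to compound for four days; 0% = vehicle DMSO and 100% = cell killing by high DMSO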); settings: HDN33 neuroblastoma cells, stronger effect = higher value

CN(C)Cc1ccc(-c2nc3cccc4c3n2CCNC4=O)cc1
64% and -31.1%: inhibition ([8]; measured here: combination with BGB IC40, at 0.005 µM)
-13.1% and -21.5%: inhibition ([9]; measured here: with BGB IC20 combination, at 0.5 µM)
1.02: fold change ([4]; measured here: relative caspase fold change +Dox/-Dox)
6740: cell count ([4]; measured here: total cells with miR-34 induction, stronger effect = lower value)
6.93% and -10.3%: inhibition ([9]; cisplatin combo, at 5 µM)
-0.0135: z-score ([6]; Rieske KO mouse fibroblast survival, CellTiter-Glo 72 h)
active: AC50 [1] 18.7 µM | viability ([7]; at 0.000305 µM, OCI-P5x cells, with rucaparib 20 µM, 100% = cells with rucaparib alone) 98.3% | viability ([7]; at 0.00122 µM, OCI-P5x cells, with rucaparib 20 µM, 100% = cells with rucaparib alone) 98.2% | viability ([7]; at 0.0195 µM, OCI-P5x cells, with rucaparib 20 µM, 100% = cells with rucaparib alone) 97% | viability ([7]; at 0.0781 µM, OCI-P5x cells, with rucaparib 20 µM, 100% = cells with rucaparib alone) 89.9% | viability ([7]; at 0.313 µM, OCI-P5x cells, with rucaparib 20 µM, 100% = cells with rucaparib alone) 88.6% | viability ([7]; at 1.25 µM, OCI-P5x cells, with rucaparib 20 µM, 100% = cells with rucaparib alone) 88.7% | viability ([7]; at 1.25 µM, OCI-P5x cells, without rucaparib) 92.1% | viability ([7]; at 5 µM, OCI-P5x cells, with rucaparib 20 µM, 100% = cells with rucaparib alone) 78.4% | viability ([7]; at 5 µM, OCI-P5x cells, without rucaparib) 83.9%
-4.63% and 68.3%: inhibition ([9]; single agent, at 5 µM)
-13% and -56%: inhibition ([8]; measured here: combination with BGB IC40, at 0.05 µM)
-0.246: SSMD [5]
-26.8% and -18.6%: inhibition ([9]; BGB combo, at 5 µM)
15.7% and -26.9%: inhibition ([9]; measured here: with cisplatin IC20 combination, at 0.5 µM)
7430: cell count [5]
-37.5% and -16.8%: inhibition ([8]; measured here: combination with cisplatin, at 0.5 µM, stronger effect = higher value)
inactive: outcome [2] | outcome [3] | fold change ([4]; stronger effect = lower value, cell number ratio, induced over uninduced) 0.89 | plate-normalised HSF1 focus index [5] 0.994 | z-score ([6]; MELAS cybrid survival, CellTiter-Glo 48 h, stronger effect = higher value) -0.319 | viability ([7]; at 0.000305 µM, OCI-C5x cells, with rucaparib 10 µM, 100% = cells with rucaparib alone) 114% | viability ([7]; at 0.000305 µM, OCI-C5x cells, without rucaparib) 127% | viability ([7]; at 0.000305 µM, OCI-P5x cells, without rucaparib) 118% | viability ([7]; at 0.00122 µM, OCI-C5x cells, with rucaparib 10 µM, 100% = cells with rucaparib alone) 111% | viability ([7]; at 0.00122 µM, OCI-C5x cells, without rucaparib) 142% | viability ([7]; at 0.00122 µM, OCI-P5x cells, without rucaparib) 119% | viability ([7]; at 0.00488 µM, OCI-C5x cells, with rucaparib 10 µM, 100% = cells with rucaparib alone) 109% | viability ([7]; at 0.00488 µM, OCI-C5x cells, without rucaparib) 121% | viability ([7]; at 0.00488 µM, OCI-P5x cells, with rucaparib 20 µM, 100% = cells with rucaparib alone) 102% | viability ([7]; at 0.00488 µM, OCI-P5x cells, without rucaparib) 115% | viability ([7]; at 0.0195 µM, OCI-C5x cells, with rucaparib 10 µM, 100% = cells with rucaparib alone) 110% | viability ([7]; at 0.0195 µM, OCI-C5x cells, without rucaparib) 128% | viability ([7]; at 0.0195 µM, OCI-P5x cells, without rucaparib) 111% | viability ([7]; at 0.0781 µM, OCI-C5x cells, with rucaparib 10 µM, 100% = cells with rucaparib alone) 112% | viability ([7]; at 0.0781 µM, OCI-C5x cells, without rucaparib) 136% | viability ([7]; at 0.0781 µM, OCI-P5x cells, without rucaparib) 107% | viability ([7]; at 0.313 µM, OCI-C5x cells, with rucaparib 10 µM, 100% = cells with rucaparib alone) 117% | viability ([7]; at 0.313 µM, OCI-C5x cells, without rucaparib) 118% | viability ([7]; at 0.313 µM, OCI-P5x cells, without rucaparib) 101% | viability ([7]; at 1.25 µM, OCI-C5x cells, with rucaparib 10 µM, 100% = cells with rucaparib alone) 109% | viability ([7]; at 1.25 µM, OCI-C5x cells, without rucaparib) 121% | viability ([7]; at 5 µM, OCI-C5x cells, with rucaparib 10 µM, 100% = cells with rucaparib alone) 120% | viability ([7]; at 5 µM, OCI-C5x cells, without rucaparib) 114% | inhibition ([8]; at 0.5 µM, stronger effect = higher value) -24.1% and -21.5% | inhibition ([9]; at 0.5 µM) -1.23% and -27.1%
7560: cell count ([4]; measured here: total cells without miR-34 induction)
-29.7% and -74.4%: inhibition ([8]; measured here: combination with cisplatin, at 5 µM, stronger effect = higher value)
-9.73% and -22%: inhibition ([8]; measured here: combination with BGB IC20, at 0.005 µM)

Reference: PubChem BioAssay
